A short description of assay [1]: NCI Yeast Anticancer Drug Screen. Data for the rad50 strain (AID 155).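 Further: 0% = growth of vehicle-only cultures of the same strain.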 The following applies: S. cerevisiae rad50 strain growth inhibition; at 50.0 µM; active compounds read high. In short, it runs like this:
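A DNA repair-deficient yeast mutant serves as the test organism; compound-induced growth inhibition is calculated against vehicle-treated cells.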

Assay [2] can be described thus: NCI Yeast Anticancer Drug Screen. Data for the sgs1 mgt1 strain (AID 161).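 Further: 0% = growth of cultures given vehicle only.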 The following applies: S. cerevisiae sgs1 mgt1 strain, at 50.0 µM, active compounds read high. The method, boiled down:
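Compounds are added to genetically altered yeast, and growth is compared with cultures given vehicle alone to give percent inhibition.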

Assay [3] can be described thus: NCI Yeast Anticancer Drug Screen. Data for the cln2 rad14 strain (AID 165).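 Further: 0% = growth equal to vehicle treated cultures.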 The following applies: S. cerevisiae cln2 rad14 strain, at 50.0 µM, active compounds read high. In short, it runs like this: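 Strain: cln2 rad14 yeast, altered in cell cycle control and DNA damage repair. Read-out: growth inhibition vs vehicle.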
Assay [4] in a line: NCI Yeast Anticancer Drug Screen. Data for the bub3 strain (AID 167). The following applies: S. cerevisiae bub3 mutant strain, at 50.0 µM, active compounds read high. The method, boiled down:
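Inhibition values come from growth of compound-treated mutant yeast normalised to vehicle-treated controls.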

A short description of assay [5]: NCI Yeast Anticancer Drug Screen. Data for the mlh1 rad18 strain (AID 175). The following applies: S. cerevisiae mlh1 rad18 strain growth inhibition; at 50.0 µM; active compounds read high. In short, it runs like this:
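A repair-deficient yeast strain is exposed to test compound, and growth is scored relative to vehicle-treated controls.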

Structures are written as SMILES. The panel holds about 79,000 compounds, 15% with a hit somewhere; the sample as a whole holds those more often. Values without a mark were called inactive. Active and inactive are the calls of the source. No stated cut-off is given here; in the data, active means growth inhibition above about 70%; inactive means the rest.

As for `NCCSCCC(=O)O`, the growth inhibition in assay [1] is -0.25%; in assay [2], -36.9%; in assay [3], 7.3%; in assay [4], -28.4%; in assay [5], -22.6%.
For `Cc1c(C(=O)/C=C/c2ccc(N(C)C)cc2)c(=O)n(-c2ccccc2)n1C` the same measures were -7%, -36.1%, -8.85%, -29.7% and -20.1%.
For `O=C(O)C1CSCN1` (stereo not drawn), in that order: -3.85%, -3.2%, 1.1%, 1% and 18.3%.
For the compound `O=c1[nH]c(-c2ccccc2)nc(-c2ccccc2)c1Cc1cc2c(cc1O)OCC2`, the growth inhibition was -0.1% in assay [1], 2.8% in assay [3], 0.7% in assay [4] and -10.6% in assay [5].
Regarding `c1ccc2[nH]c(N=Nc3cccc4c(N=Nc5cc6ccccc6[nH]5)cccc34)cc2c1`, the growth inhibition in assay [1] is 5.1%; in assay [2], -13.7%; in assay [3], 18.1%; in assay [4], -2.6%; in assay [5], 8.65%.
For `O=C(Nc1ccc(Cl)cc1)Nc1nnc(-c2cc([N+](=O)[O-])cc([N+](=O)[O-])c2)o1` the same measures were -2.1%, 28.8%, -13.3%, -32.6% and -2.25%.
As for `O=S(=O)(/N=c1/ccc(NS(=O)(=O)c2ccccc2)cn1O)c1ccccc1`, the growth inhibition in assay [1] was 25.5%; in assay [2], 18.1%; in assay [3], -23%; in assay [4] it was 10.6%; in assay [5], 14.6%.
For `COc1ccc(NC(=S)c2ccoc2C)cc1CC(=O)OC(C)C`, in that order: 17.4%, 48.5%, 13.2%, 37.9% and -18.7%.
For `c1csc(-c2cc(-c3ccsc3)c(-c3ccsc3)s2)c1` the same measures were -37.5%, -33.6%, -5.35%, -15.9% and -8.6%.
For `COC(=O)/C=C/c1ccc(OC(C)=O)c(OC)c1` the same measures were -1.9%, -13.6%, -19.1%, 16.6% and -4.9%.
As for `N#Cc1nc(-c2ccccc2C(=O)O)oc1N`, the growth inhibition in assay [1] was -0.5%; in assay [2], -16.1%; in assay [3], 5.7%; in assay [4] it was -7.15%; in assay [5], -62%.
For `Cc1cc(Cl)ccc1NC(=O)Nc1c(Oc2ccc(Cl)cc2)ccc(Cl)c1S(=O)(=O)O`, in that order: 76.8% (active), 55.5%, 3.85%, -0.75% and 45.9%.
For `CC1(C)C(=O)CCC2(C)C(OC(=O)c3ccc(C(=O)O)cc3)CCCC12` (stereo not drawn) the same measures were -2%, 30.1%, -15.4%, 20.2% and 18.4%.
For `O=c1[nH]c(=O)n(C2OC(CO)C(O)C2O)cc1I` (stereo not drawn), in that order: -10.2%, -6.9%, 15.2%, 5.6% and -13.8%.
On to `CC12CCCC(C(=O)O)(C1)[C@H](C(C)(C)C(=O)O)CC2` (stereo partly drawn), for which the growth inhibition in assay [1] was -29.5%; in assay [2] it was -15.7%; in assay [3], 8.75%; in assay [4] it was -4.2%; in assay [5] it was -10.8%.
For `Cc1cc2c(=O)cc(-c3ccccc3Cl)oc2c(C(=O)O)c1C` the same measures were -3.1%, -4.45%, 8.2%, -2.75% and -18.6%.
In the case of `COc1cc(C)c(C#N)c(OC)n1`, the growth inhibition was 19.4% in assay [1], 9.9% in assay [2], 12.9% in assay [3] and 14.8% in assay [5].
As for `CC1(C)CC(=O)NC1=O`, the growth inhibition in assay [1] is 30.8%; in assay [2] it was 8.55%; in assay [3], -0.2%; in assay [4], -19%; in assay [5] it was 9.3%.
For `CCCCCCCCCCCNc1ncnc2[nH]ncc12` the same measures were -8.6%, 5.3%, -0.7%, -2.05% and 9.8%.
For `COc1ccc(N2C(=O)CCC2=O)cc1`, in that order: -7.8%, -7.7%, -6.15%, -9.9% and 4.9%.
For `COC(=O)NN/C=C(\C=Nc1ccccc1)[N+](=O)[O-]` the same measures were -0.25%, 17.4%, 18.4%, 12.9% and 5.4%.
Turning to `CCn1c(C)nc([N+](=O)[O-])c1Sc1ncc[nH]1`, the growth inhibition in assay [1] was -7.8%; in assay [2], -11.4%; in assay [3], 27.8%; in assay [4], 10.2%; in assay [5], -3.35%.
For `CCOC(=O)NC(NC(=O)OCC)c1ccc(C(NC(=O)OCC)NC(=O)OCC)cc1`, in that order: 30.9%, 5.45%, 5%, 2.8% and 7.9%.
For `Cc1c(C(=O)OCCCl)c(=O)n(-c2ccccc2)n1C`, in that order: -43.4%, 4.7%, 19.6%, -33.5% and -0.55%.
For `Cc1cc(C)cc(Sc2c([N+](=O)[O-])ncn2C)c1` the same measures were 7.65%, -16.7%, 21.1%, 29.2% and 39.7%.
Consider `CC1OS(=O)OC1C` (stereo not drawn), for which the growth inhibition in assay [1] was -20.9%; in assay [2], -2.4%; in assay [3], -21.7%; in assay [4], -8.45%; in assay [5], -0.4%.
For `C=CCOc1ccc(N)c([N+](=O)[O-])c1` the same measures were 42.1%, 23.3%, 14.1%, 36.7% and 2.85%.
As for `COC(=O)C(Cc1ccccc1)NC(=O)C(CCC(=O)OCc1ccccc1)NC(=O)OC(C)(C)C` (stereo not drawn), the growth inhibition in assay [1] was 30.9%; in assay [2] it was 19.8%; in assay [3], 19.9%; in assay [4] it was 31.4%; in assay [5], 22%.
For `Cc1cccc(C(C)(C)C)c1NC(=O)C(=O)Cc1nc2ccccc2s1`, in that order: -12.1%, 5.6%, -41.7%, 5.4% and 18.2%.
Turning to `OCCCN=C1CCCCC1`, the growth inhibition is -3.4% in assay [1]; -35.5% in assay [2]; -54.4% in assay [3]; -11% in assay [4]; -13.3% in assay [5].
For `CC(=O)SCC(C)CCl` (stereo not drawn), in that order: -12.4%, -30.9%, -3.15%, -17.7% and -25.4%.
For `O=c1nc(NCC23CC4CC(CC(C4)C2)C3)ccn1C1OC(CO)C(O)C1O` (stereo not drawn) the same measures were 21.8%, -8.1%, 16.6%, -4.95% and -6.5%.
For `CCCNC(=O)/C=C\S(=O)CCC` (stereo not drawn), in that order: -1.15%, 1.15%, -16.5%, 16.9% and -2.6%.
With `CC(=O)Nc1ccc(Br)cc1`, the growth inhibition in assay [1] is 0.85%; in assay [2], -18.4%; in assay [3], -34%; in assay [4], -17.1%; in assay [5], 0.1%.
For `CC(C)CCCC(C)C1CCC2C3CCC4CC5(C)C(CC4(C)C3CCC12C)C(=O)C5(Cl)Cl` (stereo not drawn), in that order: 13.2%, -22.4%, 0%, -3.55% and -27.9%.
Consider `C=C1CC(C)(Cn2cnc3c(N)ncnc32)OC1=O` (stereo not drawn), for which the growth inhibition was 9% in assay [1]; 9.05% in assay [2]; 20.1% in assay [3]; 16.7% in assay [4]; 21.1% in assay [5].
As to `Cc1ccc(S(=O)(=O)Nn2c(-c3ccccc3)c(C#N)c(-c3ccc([N+](=O)[O-])cc3)c(C#N)c2=O)cc1`, the growth inhibition in assay [1] was -0.65%; in assay [2] it was 8.6%; in assay [3], 11.6%; in assay [4], 20.1%; in assay [5], 37%.
For `O=C1Nc2cccc3cc(NCC(O)CCl)cc1c23` (stereo not drawn) the same measures were 31.3%, 11.4%, 17.9%, 3.05% and -23.9%.
For `O=C(c1ccc(Cl)cc1)C(c1ccccc1)N1CCCCC1` (stereo not drawn) the same measures were 2.05%, -0.1%, -45.8%, -1.6% and 6.85%.

The values are drawn from PubChem BioAssay (NCI).
